For assay [1], the system named is RAW-Dual. Briefly: NF-kB SEAP reporter activity, fold change vs agonist alone; cytotoxicity flag (confluency mask): not cytotoxic; higher = enhanced NF-kB activity. The method, boiled down: (§1)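 RAW-Dual macrophages were seeded in DMEM at 50,000 cells/well in 384-well plates, given 50 nL of library stock by pin tool, and given a PRR agonist 1 h later. Plates were held at 37 °C, 5% CO2 for 20 hours, after which supernatant was read for IRF by QuantiLuc luminescence and for NF-κB by QuantiBlue absorbance at 620 nm. Reporter activity is expressed as fold change over wells that received agonist alone. A well was called cytotoxic when IncuCyte confluency fell below 70% of agonist controls in both mask sets.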

Assay [2] has as its system RAW-Dual. The assay can be described thus: NF-kB SEAP reporter activity, fold change vs agonist alone; higher = enhanced NF-kB activity. The method, boiled down: as §1
The subject of assay [3] is RAW-Dual. The assay can be described thus: NF-kB SEAP reporter activity, fold change vs agonist alone; cytotoxicity flag (confluency mask): cytotoxic (confluency <70% of control); higher = enhanced NF-kB activity. The method, boiled down:
as §1

Setting [4] is: agonist: ODN 1826 (TLR9) 0.5 ug/mL.
[5] abbreviates: agonist: Pam2CSK4 (TLR2/6) 0.1 ug/mL.
Where [6] appears, read: agonist: Pam3CSK4 (TLR2/1) 0.1 ug/mL.
The mark [7] stands for this setting: library stock concentration (final ~1000-fold dilution): 10 mM, cytotoxicity flag (confluency mask): not cytotoxic, agonist: Imiquimod (TLR7) […].
Where [8] appears, read: library stock concentration (final ~1000-fold dilution): 10 mM, cytotoxicity flag (confluency mask): not cytotoxic, agonist: MPLA (TLR4) […].
Setting [9] is: library stock concentration (final ~1000-fold dilution): 10 mM, cytotoxicity flag (confluency mask): cytotoxic (confluency <70% of control), agonist: Imiquimod (TLR7) […].
Setting [10] is: library stock concentration (final ~1000-fold dilution): 10 mM, cytotoxicity flag (confluency mask): cytotoxic (confluency <70% of control), agonist: MPLA (TLR4) […].

The full ranking holds about 2,900 compounds; the median of “NF-kB SEAP reporter activity, fold change vs agonist alone” is about 0.99, and the highest 2% start at about 2.6. The list comes from a sample in which the highest values are over-represented; it also holds similar structures and randomly drawn compounds.

`O=C(Nc1ccncc1)c1cc([N+](=O)[O-])ccc1Cl` (library stock concentration (final ~1000-fold dilution): 10 mM): the “NF-kB SEAP reporter activity” value amounted to 0.801 in assay [1] (agonist: LPS (TLR4) 0.1 ug/mL), 0.584 in assay [1] (setting [4]), 0.853 in assay [1] (setting [5]) and 0.69 in assay [1] (setting [6]).
Consider `Cc1c(-c2ccc(C(N)=O)c3[nH]c4cc(C(C)(C)O)ccc4c23)cccc1-n1cnc2ccccc2c1=O`, for which the “NF-kB SEAP reporter activity” value in assay [2] (setting [7]) turned out to be 1.76; in assay [2] (setting [8]), 1.37.
`Cc1c(-c2ccc(C(N)=O)c3[nH]c4cc(C(C)(C)O)ccc4c23)cccc1-n1cnc2ccccc2c1=O` (library stock concentration (final ~1000-fold dilution): 10 mM): the “NF-kB SEAP reporter activity” value was 1.25 in assay [1] (agonist: LPS (TLR4) 0.1 ug/mL), 1.1 in assay [1] (setting [4]), 0.537 in assay [1] (setting [5]) and 0.833 in assay [1] (setting [6]).
For `CC(O)C1C(=O)N2C(C(=O)O)=C(SCCNC=N)CC12.O` (centres undefined) (library stock concentration (final ~1000-fold dilution): 10 mM water), in that order: 1.41, 1.16, 1.23 and 1.07.
For the compound `CC(O)C1C(=O)N2C(C(=O)O)=C(SCCNC=N)CC12.O` (centres undefined), the “NF-kB SEAP reporter activity” value in assay [2] (library stock concentration (final ~1000-fold dilution): 10 mM water, cytotoxicity flag (confluency mask): not cytotoxic, agonist: Imiquimod (TLR7) […]) stood at 0.896; in assay [2] (library stock concentration (final ~1000-fold dilution): 10 mM water, cytotoxicity flag (confluency mask): not cytotoxic, agonist: MPLA (TLR4) […]), 1.02.
On to `CCCn1c(NC(=O)c2cccc(C(N)=O)c2)nc2ccccc21`, for which the “NF-kB SEAP reporter activity” value came to 0.36 in assay [2] (setting [7]) and 0.54 in assay [2] (setting [8]).
`CCCn1c(NC(=O)c2cccc(C(N)=O)c2)nc2ccccc21` (library stock concentration (final ~1000-fold dilution): 10 mM): the “NF-kB SEAP reporter activity” value in assay [1] (agonist: LPS (TLR4) 0.1 ug/mL) amounted to 0.482; in assay [1] (setting [4]) it was 0.333; in assay [1] (setting [5]) it was 0.143; in assay [1] (setting [6]) it was 0.205.
`COc1ccc(N2C(=O)/C(=C/c3ccc([N+](=O)[O-])s3)SC2=S)cc1`: the “NF-kB SEAP reporter activity” value stood at 1.65 in assay [2] (setting [9]) and 1.63 in assay [2] (setting [10]).
With `COc1ccc(N2C(=O)/C(=C/c3ccc([N+](=O)[O-])s3)SC2=S)cc1` (library stock concentration (final ~1000-fold dilution): 10 mM), the “NF-kB SEAP reporter activity” value in assay [3] (agonist: LPS (TLR4) 0.1 ug/mL) amounted to 0.439; in assay [3] (setting [4]), 2.23; in assay [3] (setting [5]), 0.267; in assay [3] (setting [6]), 0.382.
On the same counts, the results for `CC(NC(=O)/C(C#N)=C/c1cccc(Br)n1)c1ccccc1` (centres undefined) (library stock concentration (final ~1000-fold dilution): 10 mM) are 0.233, 0.186, 0.0992 and 0.136.
Turning to `CC(NC(=O)/C(C#N)=C/c1cccc(Br)n1)c1ccccc1` (centres undefined), the “NF-kB SEAP reporter activity” value in assay [2] (setting [9]) was determined as 0.268; in assay [2] (setting [10]) it was 0.204.
As to `CCC1OC(=O)C(C)(F)C(=O)C(C)C(OC2OC(C)CC(N(C)C)C2O)C(C)(OC)CC(C)C(=O)C(C)C2N(CCCCn3cc(-c4cccc(N)c4)nn3)C(=O)OC12C` (centres undefined), in assay [2] (setting [8]), the “NF-kB SEAP reporter activity” value was found to be 1.53.
With `CCC1OC(=O)C(C)(F)C(=O)C(C)C(OC2OC(C)CC(N(C)C)C2O)C(C)(OC)CC(C)C(=O)C(C)C2N(CCCCn3cc(-c4cccc(N)c4)nn3)C(=O)OC12C` (centres undefined) (library stock concentration (final ~1000-fold dilution): 10 mM), the “NF-kB SEAP reporter activity” value was 1.47 in assay [1] (agonist: LPS (TLR4) 0.1 ug/mL), 0.196 in assay [1] (setting [4]), 0.966 in assay [1] (setting [5]) and 0.98 in assay [1] (setting [6]).

For the origin of these results see the supplement of paper PMC10037445.
